Results filed as inconclusive are left out. A call without a number means that no potency is given here. Activity calls are given as the source filed them. Calls come from the whole dose curve; as a rule, active = well fitted cell-killing curve with a large enough effect; inconclusive = small, poorly fitted or top-dose-only effect, or effect the other way; inactive = flat fitted curve, though single readings scatter. Where a SMILES comes first, the peptide text is derived from it. The star is where a group is joined. βNA = c1ccc2cc(N*)ccc2c1; Cbz = O=C(OCc1ccccc1)*
Each molecule was assayed on C33A (assay: Primary qHTS to identify gynecologic anti-cancer compounds using libraries of approved drugs and bioactive compounds (AID 1345084; note: nearly all actives have a fitted effect of over 55% in size)). Conditions: Gynecologic cancer cell panel viability, ATPlite luminescence, 48 h; series mostly up to 57.5 µM.
Procedure, shortened: (§1)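 Measured: luminescence after ATPlite addition (15 min, RT). Exposure: 48 h, 37 C, 5% CO2.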

SMILES	Potency	activity change, negative = cytotoxicity
O=C(C[C@@H]1C(C(=O)O)=CO[C@@H](O[C@@H]2O[C@H](CO)[C@@H](O)[C@H](O)[C@H]2O)/C1=C\CO)OCCc1ccc(O)cc1	inactive	–
COC(=O)[C@H](O)[C@H]1C(C)(C)[C@H](OC(C)=O)[C@@]2(O)C(=O)[C@]1(C)C1CC[C@]3(C)C(CC(=O)O[C@H]3c3ccoc3)[C@]13O[C@@H]32 (stereo not given in full)	inactive	–
CC(=O)c1c(C)cccc1O[C@@H]1O[C@H](CO)[C@@H](O)[C@H](O)[C@H]1O	inactive	–
C/C=C(\C)C(=O)OC1CC2C(CC=C3CC(OC4CC(OC)C(OC5CC(OC)C(OC6CC(OC)C(OC7CC(OC)C(OC8CC(OC)C(OC9OC(CO)C(O)C(O)C9O)C(C)O8)C(C)O7)C(C)O6)C(C)O5)C(C)O4)CCC32C)C2(O)CCC(C(C)=O)C12C (stereo not given)	–	4.48% [at 6.55 µM] (inactive)
COc1ccc2[nH]c(S(=O)Cc3ncc(C)c(OC)c3C)nc2c1 (stereo not given)	inactive	–
COc1cc(C)c(C(=O)OC2C(C)OC(OC3CCC(C)C4C3C=C(C)C3/C(C)=C\CC/C(C)=C/C5(C)C=C(C(=O)O)C(C)CC56OC(=O)/C(=C(\O)C34C)C6=O)C(O)C2O)c(OC)c1 (stereo not given)	–	17.6% [at 11.6 µM] (inactive)
COc1ccc(/C=C/C(=O)O[C@@H]2[C@@H](O[C@@H]3O[C@H](CO)[C@@H](O)[C@H](O)[C@H]3O)[C@@H](O)[C@H](O[C@H]3C4C=CO[C@@H](O[C@@H]5O[C@H](CO)[C@@H](O)[C@H](O)[C@H]5O)C4[C@@]4(CO)O[C@@H]34)O[C@H]2C)cc1 (stereo not given in full)	–	-3.09% [at 11.6 µM] (inactive)
CC(C)C1NC(=O)C(CC2(O)c3ccccc3N3C(=O)C(Cc4ccccc4)NC32)NC1=O (stereo not given)	inactive	–

These molecules were tested on CAOV3 in the same assay as above. Conditions: Gynecologic cancer cell panel viability, ATPlite luminescence, 48 h; series mostly up to 57.5 µM.
Procedure, shortened: as §1

SMILES	Potency
NC(N)=NCCC[C@H](NC(=O)c1sccc1NS(=O)(=O)c1cccc2nsnc12)C(=O)O	inactive
Nc1ccc(-n2nc(C(F)(F)F)cc2C(F)(F)F)cc1	inactive
C[C@H](O)C(O)(C(=O)OCc1ccccc1NC(=O)CCC(N)C(=O)O)[C@H](C)O (stereo not given in full)	inactive
CC[C@H](NC(=O)c1c(O)c(-c2ccccc2)nc2ccccc12)c1ccccc1	inactive
CC/C=C/C(O)C(O)C1=C(C)C(=O)C2(O1)C(=O)NC(OC)(C(=O)c1ccccc1)C2O (stereo not given)	inactive
Fc1cccc(CN(C2=NCCN2)c2c(Cl)cccc2Cl)c1	inactive
O=C(O)CCc1cccc(O)c1O[C@@H]1O[C@H](CO)[C@@H](O)[C@H](O)[C@H]1O	inactive
CCC(C)/C=C(C)/C=C/C1=CC2=CC(=O)C(C)(O)C(OC(C)=O)C2CO1 (stereo not given)	inactive
CC1CC(O)/C=C/C(O)/C=C\C(=O)O1 (stereo not given)	inactive
CC(C)CC(NC(=O)OCc1ccccc1)C(=O)NC(CC(C)C)C(=O)NC(CCC(=O)O)C(=O)Nc1ccc2ccccc2c1 (stereo not drawn) (Cbz-Leu-Leu-Glu-βNA; configuration not given here)	inactive
COCc1c(O)c(C(=O)O)c(C)c2c1OC(=O)c1c(C)cc(O)c(CO)c1O2	inactive
C=C(C(=O)O)C1CC(O)C2(C)CCCC(C)(O)C2C1 (stereo not given)	inactive
C=C[C@H]1[C@H](O[C@@H]2O[C@H](CO)[C@@H](O)[C@H](OC(=O)/C=C/c3ccc(O)c(OC)c3)[C@H]2O)OC=C2C(=O)OCC[C@]21O	inactive
COC(=O)C1(O)C(OC(C)=O)CCC2C3(CC(c4ccoc4)OC3=O)C(C)=CCC21C(=O)OC (stereo not given)	inactive
O=C(Nc1cc(-c2ccccc2)nn1-c1ccccc1F)c1ccc([N+](=O)[O-])cc1	inactive
Cc1sc(C)c(C(=O)NC2(c3ccc(C(=O)O)cc3)CC2)c1Cc1ccc(C(F)(F)F)cc1	inactive
COc1cc([C@@H](O[C@@H]2O[C@H](CO)[C@@H](O)[C@H](O)[C@H]2O)[C@@H]2CO[C@H](c3ccc(O)c(OC)c3)[C@H]2CO)ccc1O	inactive
CC(C)NC(=O)c1ccc(C#Cc2ccncc2)cn1	inactive
O=C(O)CC/C=C\C[C@H]1CO[C@@H](c2ccccc2Cl)O[C@H]1c1ccccc1O	inactive
CC(C)=CCc1cc(O[C@@H]2O[C@H](CO[C@@H]3OC[C@](O)(CO)[C@H]3O)[C@@H](O)[C@H](O)[C@H]2O)ccc1O	inactive
CC1(C)[C@@H]2CC=C(CO[C@@H]3O[C@H](CO[C@@H]4OC[C@H](O)[C@H](O)[C@H]4O)[C@@H](O)[C@H](O)[C@H]3O)[C@H]1C2	inactive
COc1ccc(C2C(C(=O)O)C(C(=O)O)C2c2ccc(OC)cc2O[C@@H]2O[C@H](CO)[C@@H](O)[C@H](O)[C@H]2O)c(O[C@@H]2O[C@H](CO)[C@@H](O)[C@H](O)[C@H]2O)c1 (stereo not given in full)	inactive

— PubChem BioAssay (NCATS)
